Results on 66 compounds are retold here after PubChem BioAssay AID1851 (National Center for Advancing Translational Sciences (NCATS), 2009).

“And” between values parts separate entries of the source, which are not always exact repeats. Equal values may be shown once. Out of some 16,000 compounds screened, about 5,800 (36%) were called active. Another 23% or so got no clear call; they are omitted. Calls follow the shape of the dose curve; as a rule, active = well fitted curve in the direction sought with a large enough effect; inconclusive = small, poorly fitted or top-dose-only effect, or effect the other way; inactive = no such curve, though single readings can be large or run the other way. The list shows a part of the results. Where a structure was tested more than once in an assay, its records may differ in their call.
% is scaled to controls: 0 for no effect and ±100 for the full control effect.

In the experiment the target is Cytochrome P450 2C19 (Homo sapiens) (UniProt P33261). As to the kind of experiment: Cytochrome panel assay with activity outcomes. The settings on record: recombinant CYP, pro-luciferin dealkylation, luminescence, p450-cyp2c19; series mostly up to 57.1 µM; activity, negative = inhibition: at the top concentration.
Sequence of Cytochrome P450 2C19 (Homo sapiens) (P33261 whole entry, looked up): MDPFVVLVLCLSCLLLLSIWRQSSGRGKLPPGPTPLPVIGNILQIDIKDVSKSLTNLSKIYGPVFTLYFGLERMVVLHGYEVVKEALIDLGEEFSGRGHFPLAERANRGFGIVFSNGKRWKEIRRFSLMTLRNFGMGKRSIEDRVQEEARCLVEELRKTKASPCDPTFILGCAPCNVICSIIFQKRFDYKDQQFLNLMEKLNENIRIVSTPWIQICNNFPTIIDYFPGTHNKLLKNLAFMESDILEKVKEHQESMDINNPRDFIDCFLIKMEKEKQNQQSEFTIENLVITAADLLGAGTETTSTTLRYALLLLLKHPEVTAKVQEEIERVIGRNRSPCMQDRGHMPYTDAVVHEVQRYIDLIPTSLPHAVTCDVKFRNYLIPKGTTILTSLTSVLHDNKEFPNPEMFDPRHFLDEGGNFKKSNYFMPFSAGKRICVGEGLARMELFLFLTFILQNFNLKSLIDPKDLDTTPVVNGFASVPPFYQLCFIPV
As for `CCCN(CCC)CCc1c[nH]c2ccc(C(N)=O)cc12`, the AC50 result is “inactive”.

For the compound `CCC1=C(C[C@H]2NCCc3ccccc32)C[C@@H]2c3cc(OC)c(OC)cc3CCN2C1`, the “activity, negative = inhibition” value was -23.2% [at 11.4 µM] (inactive).

As for `Cc1c([C@@H](C)[C@H]2NC[C@H](C)C[C@@H]2O)ccc2c1C[C@@H]1[C@H]2CC=C2C[C@@H](O)CC[C@@]21C`, the “activity, negative = inhibition” value was 26.3% [at 11.4 µM] (inactive).

For the compound `CC[C@]1(OC(=O)CN)C(=O)OCc2c1cc1n(c2=O)Cc2cc3ccccc3nc2-1`, the activity, negative = inhibition was 17% [at 11.4 µM] (inactive).

Regarding `C[C@@H]1O[C@H](OC2[C@@H](O)[C@H](O)C(O)[C@H](O)[C@H]2O)[C@@H](N)C[C@@H]1N=C(N)C(=O)O` (stereo partly specified), the “activity, negative = inhibition” value was 19% [at 11.4 µM] (inactive).

`COc1cc(CNC(=O)CCCC/C=C\C(C)C)ccc1O`: the half-maximal activity concentration (AC50) entry is “inactive and 6.31 µM (active)”.

On to `c1cncc(CNCCN2CCNCC2)c1`, for which the activity, negative = inhibition is 7.54% [at 11.4 µM] (inactive).

In the case of `C[C@]12CC[C@H]3c4ccc(O)cc4CC[C@@H]3[C@H]1CC[C@@H]2OC(=O)CCc1ccccc1`, the “activity, negative = inhibition” value is -66% [at 11.4 µM] (inactive).

On to `Cc1ncc([N+](=O)[O-])n1CCN=[N+]=[N-]`, for which the activity, negative = inhibition was 21.1% [at 11.4 µM] (inactive).

Consider `CC(C)NP(=O)(NC(C)C)OP(=O)(NC(C)C)NC(C)C`, for which the “activity, negative = inhibition” value was -22.2% (inactive).

On to `CCCCc1nc2ccccc2c(=O)n1-c1ccccc1[N+](=O)[O-]`, for which the AC50 was 14.1 µM (active).

For the compound `CC[C@H](C)C(=O)O[C@@H]1[C@H](O)[C@@H]2[C@H](CN3C[C@@H](C)CC[C@@H]3[C@@]2(C)O)[C@@H]2C[C@@]34O[C@@]5(O)[C@@H](OC(=O)[C@](C)(O)CC)CC[C@@]3(C)[C@H]5[C@H](OC(C)=O)[C@@H](OC(C)=O)[C@H]4[C@]12O`, the activity, negative = inhibition is 14.3% [at 25.6 µM] (inactive).

Consider `C[C@@H](Cc1cccc(C(F)(F)F)c1)NCCCc1ccccc1`, for which the AC50 is 1.26 µM (active).

Turning to `CC[C@@H](CO)NC(=O)[C@H]1C=C2c3cccc4c3c(cn4C)C[C@H]2N(C)C1`, the AC50 is 0.126 µM (active).

On to `CCCCN1C(=O)C(C2c3ccccc3C(=O)N2Cc2ccccc2)C(=O)NC1=S` (stereo unspecified), for which the AC50 is 25.1 µM (active).

For `COc1cc(CCN)c(OC)c(OC)c1`, the “activity, negative = inhibition” value is 70.8% [at 11.4 µM] (inactive).

`CCCCCCCCCOc1ccc2[nH]cc(CCN)c2c1`: the AC50 is 10 µM (active).

In the case of `CN1[C@@H]2CC[C@H]1CC(O)C2` (stereo partly specified), the “activity, negative = inhibition” value was 12.6% [at 25.6 µM] (inactive).

Take `C=C(C)[C@H]1CC[C@]2(CO)CC[C@]3(C)[C@@H](CC[C@H]4[C@@]5(C)CC[C@@H](O)C(C)(C)[C@@H]5CC[C@@]43C)[C@H]12`: the “activity, negative = inhibition” value was 33.7% [at 25.6 µM] (inactive).

Consider `NC(=O)COc1c(F)cc(SCCNS(=O)(=O)c2ccccc2)cc1F`, for which the “activity, negative = inhibition” value is -23.1% (inactive).

For the compound `NC[C@H](CC(=O)O)c1ccc(Cl)cc1`, the AC50 is 2.51 µM (active).

For the compound `COC[C@H]1OC(=O)c2coc3c2[C@@]1(C)C1=C(C3=O)[C@H]2CCC(=O)[C@@]2(C)C[C@H]1OC(C)=O`, the “activity, negative = inhibition” value was -4.95% (inactive).

Turning to `CN(C)CCCc1c[nH]c2ccccc12`, the “activity, negative = inhibition” value was -13.7% [at 11.4 µM] (inactive).

Regarding `CC(C)COC(=O)OCN1C(=O)CN(CCN2CC(=O)N(COC(=O)OCC(C)C)C(=O)C2)CC1=O`, the “activity, negative = inhibition” value was 1.24% (inactive).

With `C[As+](C)(c1ccc(Br)c([N+](=O)[O-])c1)c1ccc(Br)c([N+](=O)[O-])c1.O=[N+]([O-])O`, the “activity, negative = inhibition” value is 27.9% [at 11.4 µM] (inactive).

On to `c1ccc2c(c1)OC[C@@H](C1=NCCN1)O2`, for which the AC50 entry is “inactive and 7.94 µM (active)”.

With `C[N+]1([O-])[C@@H]2CC(OC(=O)[C@@H](CO)c3ccccc3)C[C@@H]1[C@H]1O[C@H]12` (stereo partly specified), the AC50 result is “inactive”.

Consider `C#CCN[C@@H](C)Cc1ccccc1`, for which the “activity, negative = inhibition” value is 12.5% (inactive).

`O=P(O)(O)CCP(=O)(O)O`: the “activity, negative = inhibition” value was 13.6% [at 11.4 µM] (inactive).

On to `C[C@@]12CC[C@H](O[C@@H]3O[C@H](CO)[C@@H](O)[C@H](O)[C@@H]3O)C[C@@H]1CC[C@H]1[C@H]2CC[C@@]2(C)[C@@H](C3=CCOC3=O)CC[C@]12O`, for which the “activity, negative = inhibition” value is 22.6% [at 11.4 µM] (inactive).

As to `Nc1nc(N)c2nc(CNc3ccc(C(=O)N[C@H](CCC(=O)O)C(=O)O)cc3)cnc2n1`, the “activity, negative = inhibition” value is 2.1% (inactive).

Consider `C/C(=C\c1ccc(N(C)C)cc1)[N+](=O)[O-]`, for which the AC50 was 14.1 µM (active).

For the compound `N[C@H](Cc1c[nH]c2ccccc12)P(=O)(O)O`, the “activity, negative = inhibition” value was 13.8% [at 11.4 µM] (inactive).

`O[Si@](CCCN1CCCCC1)(c1ccc(F)cc1)C1CCCCC1`: the AC50 entry was “inactive”.

On to `CC[C@]1(c2cccc(O)c2)CCCCN(C)C1`, for which the AC50 result was “inactive”.

As to `CCN(CC)CCn1ncc2c(N)ncnc21`, the “activity, negative = inhibition” value is -2.72% [at 11.4 µM] (inactive).

For the compound `COc1ccc(Cl)cc1NC(=O)NCCCl`, the AC50 was 20 µM (active).

On to `CC(C)[C@@]1(NC(=O)[C@@H]2C[C@H]3c4cccc5[nH]cc(c45)C[C@@H]3N(C)C2)O[C@@]2(O)[C@H]3CCCN3C(=O)[C@H](Cc3ccccc3)N2C1=O`, for which the AC50 is 3.98 µM (active) and 5.01 µM (active).

Turning to `Cc1cc(C)nc(NC2=NCCS2)n1`, the “activity, negative = inhibition” value was -7.47% (inactive).

Take `O=S(=O)(NCCO)c1cc[c]([Sb](=[O])([OH])[OH])cc1`: the activity, negative = inhibition was 14.4% [at 11.4 µM] (inactive).

For the compound `C/C=C1\C[C@H](C)[C@@](O)(CO)C(=O)OCC2=CCN3CC[C@@H](OC1=O)[C@@H]23`, the activity, negative = inhibition was -42% [at 25.6 µM] (inactive).

For the compound `Fc1ccccc1CCNCc1cccc(Cl)c1Cl`, the AC50 is 0.631 µM (active).

On to `CC(C)[C@]1(O)[C@@H](OC(=O)c2ccc[nH]2)[C@]2(O)[C@@]3(C)C[C@@]4(O)O[C@@]5([C@H](O)[C@@H](C)CC[C@]35O)[C@]2(O)[C@]41C`, for which the activity, negative = inhibition is 23.6% [at 11.4 µM] (inactive).

As to `N[C@H](Cc1o[nH]c(=O)c1Cl)C(=O)O`, the AC50 is 1.26 µM (active).

Take `N=C1c2ccccc2CN1NC(=O)c1ccc(Cl)cc1`: the “activity, negative = inhibition” value is 1.92% (inactive).

For `Brc1c(NC2=NCCN2)ccc2nccnc12`, the “activity, negative = inhibition” value is -34.5% (inactive).

Turning to `CCc1ccccc1NC(=S)NC1CC2CCC(C1)N2Cc1ccco1` (stereo unspecified), the “activity, negative = inhibition” value is -14.7% (inactive).

Regarding `c1cnc(N2CCC3(CCNCC3)CC2)nc1`, the AC50 entry was “inactive”.

On to `O=c1ccc2[nH]cc(C3=CCNCC3)c2[nH]1`, for which the AC50 is 0.126 µM (active).

`COc1cc2c(cc1OC)[C@]13CC[N@+]4(C)CC5=CCO[C@H]6CC(=O)N2[C@@H]1[C@@H]6[C@@H]5C[C@]34O`: the “activity, negative = inhibition” value was -1.84% [at 11.4 µM] (inactive).

`CC1=C2C(=O)[C@@H]3[C@@H](CC=C4C[C@@H](O)CC[C@@]43C)[C@H]2CC[C@@]12O[C@H]1C[C@H](C)CN[C@H]1[C@@H]2C`: the activity, negative = inhibition was 15.9% [at 11.4 µM] (inactive).

With `N[C@H](CP(=O)(O)O)C(=O)O`, the “activity, negative = inhibition” value is 27% (inactive).

For the compound `CC(C)N[C@@H](C)Cc1ccc(I)cc1`, the “activity, negative = inhibition” value was 14.9% (inactive).

For the compound `CC(C)C(=O)CP(=O)(O)O`, the activity, negative = inhibition is 8.85% [at 11.4 µM] (inactive).

Consider `Cc1ccc2c(c1)C1CN(C)CCC1N2C(=O)Nc1cccc(Cl)c1` (stereo unspecified), for which the concentration at half-maximal activity (AC50) is 25.1 µM (active).

Take `CCNC(C)(C)[C@@H](SS)c1ccc(Br)cc1`: the “activity, negative = inhibition” value was -70.9% [at 11.4 µM] (inactive).

With `O=C(Oc1ccccc1)N1CCC2(CCCN(C(c3ccccc3)c3ccccc3)C2)CC1`, the “activity, negative = inhibition” value is 15.4% (inactive).

As for `CC(C)c1ccc(C(c2c(O)c3ccccc3oc2=O)c2c(O)c3ccccc3oc2=O)cc1`, the activity, negative = inhibition was -40.6% [at 11.4 µM] (inactive).

For the compound `Nc1nc(N)c(N=Nc2ccc([As](=O)(O)O)cc2)c(=O)[nH]1`, the activity, negative = inhibition was 19% [at 11.4 µM] (inactive).

For `O=C(Nc1cccc(F)c1)N1CC2(CCNCC2)C1`, the “activity, negative = inhibition” value is -10.4% (inactive).

On to `CC[C@]1(C2=NCCN2)Cc2ccccc2O1`, for which the AC50 entry is “inactive”.

As to `COc1ccn(C)c(=O)c1C#N`, the AC50 entry is “inactive”.

With `O=C1C=CC(=O)c2c1ccc1c2ccc2ccccc21`, the AC50 was 1.58 µM (active).

Consider `Clc1ccc(C2=CCC[C@H]3CC[C@@H]2N3)cn1`, for which the AC50 result was “inactive”.

With `NC(=O)c1ccc(C(=O)Nc2ccc([As](=O)(O)O)cc2)cc1`, the “activity, negative = inhibition” value was 10.2% [at 11.4 µM] (inactive).

Turning to `COc1ccc2cc1Oc1ccc(cc1)C[C@H]1c3cc(c(OC)cc3CCN1C)Oc1c(OC)c(OC)cc3c1[C@@H](C2)N(C)CC3`, the activity, negative = inhibition was -36.6% [at 11.4 µM] (inactive).

A word on the AC50: it is the midpoint of the concentration-response curve, whichever way the signal moves.
